Hit rate of the full screen: of about 370,000 compounds, about 3,300 (0.89%) were called active.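 The calls were made as follows: active = activation above the mean of all tested compounds plus 3 SD, computed per campaign excluding outliers beyond control limits (cut at about 13% in these data); inactive = the rest.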 What follows is part of a selection rich in actives, with near analogues and random picks from the rest.

The target in this experiment is Kallikrein-7 (Homo sapiens) (UniProt P49862). Description: proKLK7 zymogen activators, primary screen, biochemical, fluorescence intensity (AID 652039). As to conditions: purified proKLK7, EDANS-DABCYL substrate fluorescence; at 7 µM; active compounds read high; 100% is mature enzyme control, 0% vehicle.
Kallikrein-7 (Homo sapiens), sequence (P49862 whole entry, looked up): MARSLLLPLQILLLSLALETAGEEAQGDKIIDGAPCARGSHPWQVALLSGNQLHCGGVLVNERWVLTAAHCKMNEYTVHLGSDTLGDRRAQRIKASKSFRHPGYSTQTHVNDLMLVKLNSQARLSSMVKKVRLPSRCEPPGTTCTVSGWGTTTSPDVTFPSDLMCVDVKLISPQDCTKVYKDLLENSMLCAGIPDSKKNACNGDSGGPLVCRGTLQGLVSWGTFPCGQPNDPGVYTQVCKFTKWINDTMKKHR
Regarding `OCCNc1nc2ccccc2n1-c1ncnc2sc3c(c12)CCC3`, the activation was -0.67% (inactive).
`COc1ccc(N2CCN(CCNS(=O)(=O)c3ccc(Cl)s3)CC2)cc1`: the activation was -0.36% (inactive).
Turning to `CCOc1ccc(S(=O)(=O)NCCC(=O)NCC2CCCO2)cc1` (stereo not drawn), the activation is 0.66% (inactive).
`CCC(=O)Nc1ccc2nn(-c3ccc(F)cc3)nc2c1`: the activation is 7.33% (inactive).
As for `CCOC(=O)NN1C(=O)c2ccccc2NC1c1ccccc1O` (stereo not drawn), the activation is 8.02% (inactive).
With `COC(=O)c1ccccc1Oc1c(F)c(F)nc(N2CCOCC2)c1F`, the activation was 0.34% (inactive).
With `CC1(C)CC(=O)c2cc(OCC(=O)NCC3CCCO3)ccc2O1` (stereo not drawn), the activation was 54.2% (active).
With `CCOC(=O)CSc1nc2c(c(=O)n(Cc3ccccc3Cl)c(=O)n2C)n1C`, the activation was -0.44% (inactive).
Consider `O=C1NC(c2ccncc2)Nc2sc3c(c21)CCCC3` (stereo not drawn), for which the activation was 1.14% (inactive).
With `COc1cccc(NC(=O)COc2cc(C)cc3oc(=O)cc(C)c23)c1`, the activation was -0.24% (inactive).
The value for `CC(C)(C)OC(=O)NCCc1ccccc1/C=C/S(=O)(=O)NCc1ccc(F)cc1` was -0.22% (inactive); that for `CC(=O)Nc1nc(C)c(-c2csc(Nc3ccc(S(N)(=O)=O)cc3)n2)s1` was 118% (active).
`O=C(c1cccnc1)N(c1cc2sc(=O)oc2c2ccccc12)S(=O)(=O)c1ccccc1`: the activation is -0.78% (inactive).
With `C=CCn1c(N)c(S(=O)(=O)c2cccs2)c2nc3ccccc3nc21`, the activation was 26.2% (active).
Regarding `COc1ccc(-c2cc(C(F)(F)F)nc(SCCC(=O)NCc3ccco3)n2)cc1`, the activation was -0.49% (inactive).
For `C=CCN1C(=O)[C@H](CC(=O)N2CCN(C(=O)OCC)CC2)[C@@]2(C(=O)OCC)CCCC=C12` the value was -0.4% (inactive); for `COC(=O)C1=C(C)OC(N)=C(C#N)C1c1cc(OC)ccc1OC` (stereo not drawn), 30.7% (active).
Turning to `COc1ccc(-n2c(COc3ccccc3)nnc2SCC(=O)Nc2ccc3c(c2)OCO3)cc1`, the activation was 0.59% (inactive).
Take `Cc1c(C)c2c(OCC(=O)N[C@@H](C(=O)O)c3ccccc3)cc3c(c2oc1=O)CCC(C)(C)O3`: the activation is 39.6% (active).
Turning to `COc1ccc2c(c1)CCc1cn3ncc(C#N)c3nc1-2`, the activation was 47% (active).
On to `CCOc1ccc(NC(=O)COc2ccc(S(=O)(=O)N3CCCC3)cc2)cc1`, for which the activation was 0.16% (inactive).
For the compound `Cc1cccc(NC(=O)C[C@H]2CC[C@H]3[C@@H](COc4ccc(NC(=O)Nc5ccccc5)cc4C(=O)N3C)O2)c1`, the activation was 0.42% (inactive).
`COC[C@@H]1CCCN1c1ccc2c(c1)O[C@H](C)CCN(C1CC1)S2(=O)=O`: the activation was -0.36% (inactive).
As to `COC(=O)[C@]12C[C@H](CC(=O)N3CCN(C(=O)C4CC4)CC3)C(=O)N(Cc3ccc4c(c3)OCO4)C1=C[C@H](C(C)(C)C)O[C@@H]2C`, the activation is 0.05% (inactive).
Regarding `COC(=O)c1cccc(Cn2ccc3ccc(-c4ccc5ccn(C(=O)c6ccccc6C)c5c4)cc32)c1`, the activation is -10.5% (inactive).
`O=C(/C=C/[C@H]1O[C@@H](n2cnc3c(NC(=O)c4ccccc4)ncnc32)[C@H](O)[C@@H]1O)NCc1ccccc1`: the activation is 0.53% (inactive).
For `C=CCOc1cccc(C2NC(=O)c3ccccc3O2)c1` (stereo not drawn), the activation is -1.97% (inactive).
With `COC(=O)[C@]12C[C@H](CC(=O)NCc3cccs3)C(=O)N(CCc3ccc(OC)c(OC)c3)C1=C[C@H](C(C)C)O[C@@H]2C1CC1`, the activation was 0.65% (inactive).
Turning to `O=C(NCCO)c1cccc(-c2cccc3nccn23)c1`, the activation is 1.32% (inactive).
On to `C[C@@H]1ON(C)[C@H]2C[C@H]3c4[nH]c5cccc(-c6ccc7c(c6)OCO7)c5c4CCN3C[C@@H]12`, for which the activation is 0.38% (inactive).
Turning to `Clc1ccc(-n2c(SC/C=C/c3ccccc3)nnc2-c2ccco2)cc1`, the activation was 0.14% (inactive).
The value for `CC(=O)Oc1ccc2c(C)c(CC(C)O)c(=O)oc2c1` (stereo not drawn) was 57.1% (active); that for `COc1cccc(-c2nnc(N(C)C(=O)c3ccno3)s2)c1` was 0.14% (inactive).
With `O=C(NC1CCCCN(Cc2cccc(C(F)(F)F)c2)C1=O)c1ccccc1I` (stereo not drawn), the activation is 0.36% (inactive).
For the compound `CSc1ccc(C=Nn2c(-c3ccc(F)cc3)n[nH]c2=S)cc1`, the activation was -0.19% (inactive).
Consider `c1csc(-c2nnc(SCc3nc4ccccc4[nH]3)o2)c1`, for which the activation was 1.12% (inactive).
Regarding `CCCSc1ncccc1C(=O)O`, the activation was 0.67% (inactive).
As to `COc1ccc(CCNC(=O)Nc2ccc3c(c2)c(=O)n(C)n3C)cc1OC`, the activation was 33.7% (active).
As to `CC(=O)Nc1ccc(S(=O)(=O)Nc2ccc(-c3ccc4nnc(C)n4n3)cc2)cc1`, the activation was 0.05% (inactive).
Consider `CCOC(=O)N1CCN(C(=O)C[C@@H]2C(=O)N(CCc3ccc(Cl)cc3)C3=CCCC[C@]32C(=O)OCC)CC1`, for which the activation is 0.7% (inactive).
Regarding `Cc1nn2c(=O)cc(COC(=O)c3ccc(NC(=O)C(C)(C)C)cc3)nc2s1`, the activation is -0.47% (inactive).
The value for `N#CCC[C@H]1CC[C@]2(CCCN(Cc3ccc(Cl)cc3)C2)O1` was 0.36% (inactive).
For `CC(C)CNc1cccc2c1S(=O)(=O)N(Cc1cn(Cc3ccc(Cl)cc3)nn1)Cc1ccccc1O2` the value was -9.81% (inactive); for `CC(C)=NN1C(=O)c2ccccc2NC1(C)C`, 13% (active).
As for `Cn1cccc1/C=N/NC(=O)CNc1cccc2ccccc12`, the activation was 22.8% (active).
As for `COC(=O)C1CN(Cc2ccc(F)cc2)CCS(=O)(=O)N1Cc1ccc(Cl)cc1` (stereo not drawn), the activation was -0.13% (inactive).
Consider `COC(=O)[C@H](C(C)C)N(CCCc1cn(Cc2ccccc2)nn1)S(=O)(=O)c1ccc(F)cc1Br`, for which the activation was -0.13% (inactive).
Regarding `COc1ccc(C(=O)CSc2nnc(-c3cnccn3)n2-c2ccc(C)cc2)cc1`, the activation was 0.34% (inactive).
The value for `COc1cccc2sc3cc(NCC[C@@H]4CCCN4C)ccc3c(=O)c12` was 41.5% (active); that for `COC(=O)c1cccc(Cn2ccc3ccc(-c4ccc5ccn(C(=O)C6CCCCC6)c5c4)cc32)c1` was -4.23% (inactive); that for `COc1ccc(CSc2nnc(SCC(=O)Nc3ccccc3C(F)(F)F)s2)cc1` was 0.45% (inactive).
For `Cc1ccc(Cn2cc(COC(=O)N(C)Cc3ccccc3)nn2)cc1`, the activation was 0.39% (inactive).
The value for `COc1cc(C(=O)NC(=S)NCc2ccco2)cc(OC)c1OC` was 0.52% (inactive); that for `COc1ccc(-c2cc3n(n2)CCc2nc4ccccc4n2-3)cc1` was 0.02% (inactive); that for `CCOc1ccc(-n2c(SCC(=O)Nc3cc(C)c(NC(=O)c4ccccc4)cc3OC)nnc2-c2cccc(Cl)c2)cc1` was 4.85% (inactive).
For `COc1ccc(-c2cc(=O)oc3cc(OCC(=O)N(C)C4CCS(=O)(=O)C4)ccc23)cc1` (stereo not drawn) the value was -0.13% (inactive); for `Cc1cc(=O)oc2c3c(cc(OCC(=O)NCCC(=O)N[C@@H](C)C(=O)O)c12)OC(C)(C)CC3`, 47.4% (active).
Regarding `Nc1ccc2nn(-c3ccc(Cl)cc3)nc2c1`, the activation is 64.3% (active).
Take `COc1cccc(CNC(=O)C2CCCN(c3nc4ccccc4o3)C2)c1OC` (stereo not drawn): the activation was 0.61% (inactive).
For `Cc1ccc(S(=O)(=O)N2CCC(C(=O)OCC(=O)N3CC(=O)Nc4ccccc43)CC2)cc1`, the activation is 0.15% (inactive).
In the case of `CCCn1nc2cc(C(=O)NCc3ccccc3)ccc2c1OCC`, the activation was 9.49% (inactive).
For `Nn1c(SCC(=O)Nc2ccc(S(N)(=O)=O)cc2)nnc1-c1n[nH]c2c1CCC2`, the activation is -0.51% (inactive).
For the compound `COc1ccc(-c2cc(C(=O)n3cnc4ccccc43)c3ccccc3n2)cc1`, the activation was 20.8% (active).
The value for `C=CCN1C(=O)[C@@H](CC(=O)NCCCCc2ccccc2)[C@]2(C(=O)OCC)CCCCC/C=C/12` was 0.05% (inactive); that for `COc1cccc(-c2ccc3c(c2)S(=O)(=O)c2cccc(C(=O)O)c2C3=O)c1OC` was -0.11% (inactive); that for `Nn1c(SCC(=O)N2c3ccccc3Sc3ccccc32)nnc1-c1n[nH]c2c1CCC2` was 0.49% (inactive).
Turning to `COc1ccc(S(=O)(=O)n2cnc3ccccc32)c(C)c1`, the activation was -0.43% (inactive).
The value for `C[C@@H]1C(c2ccc(F)cc2)=NN(c2ccc(Br)cc2)[C@H]1C(=O)N1CCOC1=O` was 37.1% (active).
As to `CN(CCO)c1cccc2c1S(=O)(=O)N(Cc1cn(Cc3ccc(C(F)(F)F)cc3)nn1)Cc1ccccc1O2`, the activation is 1.21% (inactive).
`CCOC(=O)c1csc(NC(=O)C2CCCN(S(=O)(=O)c3ccc(Cl)s3)C2)n1` (stereo not drawn): the activation was 0.6% (inactive).
As to `CCOC(=O)C1=C(C)NC2=C(C(=O)CC(C)(C)C2)C1c1ccc2c(c1)OCO2` (stereo not drawn), the activation is 0.13% (inactive).
`Cc1csc(OCC(=O)Nc2ccc(C)c(C)c2)n1`: the activation is 0.44% (inactive).
Turning to `COc1cccc2oc(CCc3ccccc3)cc(=O)c12`, the activation is 2.15% (inactive).
As for `C=CCCC(=O)Nc1nc(C)c(-c2csc(Nc3ccc(Cl)cc3)n2)s1`, the activation is -1.66% (inactive).
Turning to `N#CC1=C(N)Oc2c(sc3ccccc23)C1c1ccco1` (stereo not drawn), the activation is 15% (active).
Turning to `COc1ccc(N2CCN(C(=O)Cn3cnc4sc(C)c(S(=O)(=O)N5CCOCC5)c4c3=O)CC2)cc1`, the activation was -0.12% (inactive).
For the compound `CCOC(=O)[C@]12CCCC=C1N(Cc1ccc(OC)cc1)C(=O)[C@@H]2CC(=O)NCc1cccs1`, the activation was -0.38% (inactive).
On to `COc1ccccc1-n1c(C)nc2cc(C(=O)NCc3ccc4c(c3)OCO4)ccc21`, for which the activation was 0.53% (inactive).
On to `CS(=O)(=O)Nc1ccc(C(=O)N2CCCC2)cc1`, for which the activation is 0.41% (inactive).
Take `Cc1cc(NS(=O)(=O)c2ccc(NC(=O)CSc3nnc(SCc4ccc(F)cc4)s3)cc2)nc(C)n1`: the activation is -0.24% (inactive).
For `CCCc1cc(=O)oc2c(C)c(OC(C)C(=O)NCC(O)c3ccccc3)ccc12` (stereo not drawn) the value was -0.01% (inactive); for `COc1ccnc(C(=O)N2CCC(Oc3cccnc3)CC2)c1`, 0.48% (inactive).
Consider `Cc1ccc(OCc2nnc(NC(=O)OCC(C)C)s2)cc1`, for which the activation was -0.08% (inactive).

These data come from PubChem BioAssay AID652039 (The Scripps Research Institute Molecular Screening Center, 2013).
